# Anthrax LF inh2 – Bacillus anthracis LF protease inhibitors, primary screen, biochemical, multiplex microsphere, MLPCN library | AID 588501, 2011 | multiplex microsphere protease cleavage assay | Lethal factor (Bacillus anthracis), P15917 | hit rate 0.12% among 360,000 | inhibition, % at 10 µM; also: plate controls were buffer without enzyme for full effect and enzyme alone for no effect
# DUSP3 inh – VHR1 phosphatase inhibitors, primary screen, biochemical, absorbance, uHTS; Dual specificity protein phosphatase 3 (Homo sapiens), P51452; recombinant VHR phosphatase, pNPP absorbance; inhibition, % at 13.3 µM; hit rate 0.52% among 290,000; AID 1654, 2009; in the data active = inhibition above about 50%
# Target sequence (P51452 whole entry, looked up): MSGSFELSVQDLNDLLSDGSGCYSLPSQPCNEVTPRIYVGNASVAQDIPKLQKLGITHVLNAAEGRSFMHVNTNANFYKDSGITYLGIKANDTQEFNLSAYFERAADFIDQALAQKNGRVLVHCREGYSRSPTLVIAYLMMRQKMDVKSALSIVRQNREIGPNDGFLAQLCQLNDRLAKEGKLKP
# Autofluor counter – compound fluorescence in toxin protease inhibitor counterscreen; compound autofluorescence counterscreen, microsphere flow cytometry; hits give high values; fluorescence intensity (concentration not given with the values); hit rate 3.1% among 360,000; AID 624483; in the data active = fluorescence intensity above about 16000; inconclusive = no clear call, values can overlap the other calls
# BoNT F protease – BoNT/F light chain protease inhibitors, primary screen, biochemical, flow cytometry, MLPCN library. Botulinum neurotoxin type F light chain protease (Clostridium botulinum). Multiplex microsphere protease cleavage assay. inhibition, % at 10 µM. hit rate 0.22% among 360,000. AID 588497, 2011; in the data active = inhibition above about 35%, passing the limit was not always enough; inconclusive = no clear call, values can overlap the other calls; also: plate controls were buffer without enzyme for full effect and enzyme alone for no effect
# MazEF act – activators of E. coli MazEF toxin-antitoxin RNase, primary screen, biochemical, fluorescence, uHTS; FAM/BHQ RNA-DNA oligo cleavage fluorescence, 5 h; activation, % at 20 µM; hit rate 0.32% among 350,000; AID 504720, 2011; in the data active = activation above about 50%
# Target sequence (P0AE70 whole entry, looked up): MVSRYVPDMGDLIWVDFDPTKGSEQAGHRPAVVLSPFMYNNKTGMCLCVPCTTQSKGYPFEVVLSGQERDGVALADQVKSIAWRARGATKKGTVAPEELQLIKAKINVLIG
# BoNT-A LC inh2 – BoNT/A light chain protease inhibitors, primary screen, biochemical, flow cytometry, MLPCN library | Botulinum neurotoxin type A light chain protease (Clostridium botulinum A str. ATCC 3502) | inhibition, % at 10 µM | hit rate 0.17% among 360,000 | multiplex microsphere protease substrate cleavage; also: plate controls were buffer without enzyme for full effect and enzyme alone for no effect
# The depositor's hits bear a star; ? = inconclusive; . = no result shown. This is a sample that favours compounds with a hit; in the whole collection about 4% have one here. Rule as the data show it, unless noted: active = inhibition above about 30%; inconclusive = no clear call, values can overlap the other calls; inactive = below that.
SMILES,Anthrax LF inh2,DUSP3 inh,Autofluor counter,BoNT F protease,MazEF act,BoNT-A LC inh2
Clc1ccc(/C=N/Nc2nn[nH]n2)cc1,11,54*,6668,-6,-7,0
O=Cc1ccc2ccc3cccnc3c2n1,2,57*,3565,-14,1,-2
S=C(NCc1ccncc1)Nc1ccccc1,0,19,2468,-2,-8,0
Nc1ccc(-c2nc3ccccc3[nH]2)cc1,-6,-6,6269,-13,6,-2
O=C(NCCCN1CCOCC1)c1ccc(CNS(=O)(=O)c2ccc(F)cc2)cc1,2,10,16290*,0,4,?
COc1cc(NC(=O)Nc2cccc(C(C)=O)c2)cc(OC)c1OC,-10,-12,21687*,-1,6,1
NC(=NCc1ccccc1)C(N=Nc1ccccc1)C(=O)NCc1ccccc1 (stereo not given),-1,.,3830,-3,17,0
CN1CCN(CC(=O)Nc2ccccc2C(F)(F)F)CC1,8,24,3477,9,3,-3
Cc1cc(=O)oc(C)c1C(=O)NCC1COc2ccccc2O1 (stereo not given),-6,0,20933*,6,-2,6
CCOC(=O)C1=C(C)NC(C)=C(C(=O)OCC)C1C(=O)O,1,33,20924*,-4,8,?
O=c1c2ccccc2nnn1CSc1nnc(COc2ccc(Cl)cc2)n1Cc1ccco1,-4,7,22380*,-4,3,?
Cc1nc2nc(C)c(CCC(=O)NCc3ccc4c(c3)OCO4)c(C)n2n1,-3,8,17817*,-10,-2,?
COc1ccc(C2C(C(=O)N3CCOCC3)=C(C)NC3=C2C(=O)CC(C)(C)C3)c(OC)c1 (stereo not given),-3,11,6057,8,8,0
Cn1cc(/C=C2\SC(=S)N(NC(=O)c3ccccc3Cl)C2=O)c2ccccc21,23,8,3678,9,-62,26
CCCNC(=O)COC(=O)c1[nH]c(C)c(C(=O)OCC)c1C,-8,4,5695,-18,5,0
COc1ccc(Cn2c(C)cc3c(c2=O)C(c2cccs2)C(C#N)=C(N)O3)cc1OC (stereo not given),-17,31,16938*,20,0,15
COc1cccc(-c2ccc3c(c2)O[C@@H](CN(C)C(=O)C2CCOCC2)[C@H](C)CN([C@H](C)CO)S3(=O)=O)c1,-2,.,3186,-6,2,0
COCC(=O)N1CCC(Oc2cccc(C(=O)NCc3ccccn3)c2)CC1,2,-26,6032,-9,6,-2
NC1=NC(=O)C(=Cc2ccccc2)S1,3,.,2815,0,-5,0
CCOc1ccc(NC(=O)NCC2CCN(Cc3ccc(F)cc3)CC2)cc1,-6,57*,3710,-5,6,-1
CC(=O)NC1(C(F)(F)F)C(=O)N(Cc2ccccc2)C2=C1C(=O)CC(C)(C)C2 (stereo not given),7,-9,10263,-2,7,0
CC(=O)c1c(C)[nH]c(C(=O)Nc2ccc(C)c(C)c2)c1C,-2,33,9203,-3,-11,0
COc1ccc(Oc2nccc(OC)c2C#N)cc1,1,0,9277,8,6,1
Cc1ccc(-c2noc(CCC(=O)NCc3ccco3)n2)cc1,-3,23,19424*,-2,-7,0
Cc1cc(C(=O)N2CCN(C/C=C/c3ccccc3)CC2)no1,1,-1,19463*,0,-5,1
CCNC(=S)N/N=C/c1ccc(OCC(=O)Nc2ccc(C)cc2)cc1,-4,14,20930*,-5,-8,-1
Cc1nc2ncnn2c(C)c1CCC(=O)O,2,-1,4120,0,5,0
O=C1CC(c2ccccc2Cl)C2=C(COC2=O)N1 (stereo not given),-1,3,23482*,2,-1,0

# Screening results as filed in PubChem.
